Drawing on PubChem BioAssay (EPA / NIEHS), this text covers outcome and AC50 for five molecules.

What is called AC50 is the concentration at which the activity in the assay is half-maximal.

A short description of test [1]: ATG_Ets_CIS: Attagene CIS-FACTORIAL HepG2 Assay for human Erythroblast Transformation Specific (ETS) (AID 2282941). As to conditions: HepG2 ETS cis-reporter transcription, actives raise or lower the signal. In outline:
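HepG2 cells transfected with multiple cis-regulated reporter units measuring endogenous ETS-driven transcription, 24 h after dosing. Reporter mRNA quantified by RT-PCR with capillary electrophoresis; bidirectional fit relative to DMSO.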

A short description of test [2]: ATG_M_06_CIS: Attagene CIS-FACTORIAL HepG2 Assay for M06 Transcription Factor (Internal Marker) (AID 2282950). As to conditions: HepG2 Attagene CIS-FACTORIAL M06 internal marker reporter; actives raise or lower the signal. In outline:
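Cells (HepG2, transiently carrying cis-driven reporter units) receive chemical for 24 h before RNA isolation. Reporter cDNA is PCR-amplified, FAM-labelled by primer extension, HpaI-digested and sized on a capillary analyser.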

A short description of test [3]: ATG_TAL_CIS: Attagene CIS-FACTORIAL HepG2 Assay for human TAL Basal Promoter (AID 2282966).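 Further: background control endpoint measuring basal TAL promoter reporter mRNA not a specific factor.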 The note with it: HepG2 Attagene cis-factorial TAL promoter reporter; actives raise or lower the signal. In outline:
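Fluorescence of labelled reporter cDNA fragments, resolved by capillary electrophoresis, gave the readout. Human HepG2 liver cells carried transiently transfected cis-element reporter units and were treated for 24 hours; activity was fitted bidirectionally against DMSO.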

Test [4] can be described thus: ATG_M_19_TRANS: Attagene TRANS-FACTORIAL HepG2 Assay for M19 Transcription Factor (Internal Marker) (AID 2282974; active means hit-call score of the fitted dose curve at least 0.9, where 1 is the maximum). The note with it: HepG2 Attagene TRANS-FACTORIAL M19 internal marker reporter. In outline: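 24 h chemical exposure of transiently transfected HepG2 (MRTU library). RNA → oligo(dT) RT → PCR → 6-FAM labelling → HpaI cut → CE fluorescence. Positive-direction fit vs DMSO baseline; background internal-marker readout.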

The nature of test [5]: BSK_3C_uPAR: BioMAP Diversity Plus: 3C Assay for Urokinase-type plasminogen activator receptor (uPAR) Biomarker Activity (AID 2282998). The note with it: BioMAP 3C HUVEC, uPAR biomarker ELISA; actives raise or lower the signal. In a few lines: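 In this endothelial cell-based assay, human umbilical vein primary cells were treated with chemicals and harvested at 24 h. uPAR was quantified using ELISA, with gains or losses fitted relative to DMSO controls.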

Test [6] in a line: BSK_3C_VCAM1: BioMAP Diversity Plus: 3C Assay for Vascular cell adhesion molecule 1 (VCAM1) Biomarker Activity (AID 2282999). As to conditions: BioMAP 3C HUVEC, VCAM1 ELISA, cytokine-stimulated; actives raise or lower the signal. In outline:
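Human umbilical vein endothelial cells (3C system), biomarker read by ELISA 24 h after dosing; bidirectional fit against DMSO baseline. Cytotoxicity tracked by SRB total-protein staining in parallel cultures at biomarker time.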
Background: An ELISA detects its analyte on a solid surface through an enzyme-linked reagent.

Test [7] can be described thus: BSK_4H_Eotaxin3: BioMAP Diversity Plus: 4H Assay for Eotaxin 3 Biomarker Activity (AID 2283000).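 On outcome: CCL26 protein level quantified by ELISA in parallel with SRB cytotoxicity check.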 As to conditions: primary human endothelial cells (HUVEC); actives raise or lower the signal. In outline: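 Chemicals were added to human umbilical vein endothelium cultures, and Eotaxin-3 was quantified by ELISA at 24 h. Values were derived by bidirectional fitting with DMSO serving as negative control and activity baseline.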

Read-out in test [8]: Interleukin-1 alpha (IL1a), IL1A (gene 3552)
The experiment in a line: BSK_BE3C_IL1a: BioMAP Diversity Plus: BE3C Assay for Interleukin-1 alpha (IL1a) Biomarker Activity (AID 2283016). As to conditions: primary human bronchial epithelial cells; actives raise or lower the signal. In a few lines:
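BE3C primary human bronchial epithelium; cpd 24 h; IL-1a by ELISA; bidirectional fit vs DMSO; parallel SRB (0.1% SRB, 10% TCA fix, 560 nm) for cytotoxicity.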

Read-out in test [9]: Collagen III, COL3A1 (gene 1281)
The experiment in a line: BSK_hDFCGF_CollagenIII: BioMAP Diversity Plus: hDFCGF Assay for Collagen III Biomarker Activity (AID 2283056). As to conditions: primary human foreskin fibroblasts; actives raise or lower the signal. In a few lines: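 ELISA read-out of collagen III from human skin fibroblast cultures sampled 24 h post-dosing. Values were derived by bidirectional fitting relative to the DMSO vehicle control.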

Read-out in test [10]: Epidermal growth factor receptor (EGFR), EGFR (gene 1956)
The experiment in a line: BSK_hDFCGF_EGFR: BioMAP Diversity Plus: hDFCGF Assay for Epidermal growth factor receptor (EGFR) Biomarker Activity (AID 2283057). The note with it: primary human foreskin fibroblasts; actives raise or lower the signal. In a few lines: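 hDFCGF system, primary human foreskin fibroblasts; compound 24 h; EGFR measured by ELISA; DMSO = negative control/baseline; bidirectional fitting.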

Read-out in test [11]: Vascular cell adhesion molecule 1 (VCAM1), VCAM1 (gene 7412)
The experiment in a line: BSK_hDFCGF_VCAM1: BioMAP Diversity Plus: hDFCGF Assay for Vascular cell adhesion molecule 1 (VCAM1) Biomarker Activity (AID 2283065). The note with it: primary human foreskin fibroblasts; actives raise or lower the signal. In a few lines: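 Human foreskin fibroblast primary cells, chemical exposure 24 h; VCAM-1 by ELISA; bidirectional fit, DMSO = negative control/baseline.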

Read-out in test [12]: Intercellular Adhesion Molecule 1 (ICAM1), ICAM1 (gene 3383)
The experiment in a line: BSK_KF3CT_ICAM1: BioMAP Diversity Plus: KF3CT Assay for Intercellular Adhesion Molecule 1 (ICAM1) Biomarker Activity (AID 2283067). As to conditions: primary human keratinocytes with fibroblasts; actives raise or lower the signal. In outline:
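ICAM-1 levels are measured by ELISA 24 h after dosing a primary human co-culture of keratinocytes and foreskin fibroblasts. Activity in either direction is fitted relative to DMSO vehicle.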

Read-out in a further test: CD40, CD40 (gene 958)
Nature of the test: BSK_LPS_CD40: BioMAP Diversity Plus: LPS Assay for CD40 Biomarker Activity (AID 2283076). As to conditions: primary human HUVEC with PBMC; actives raise or lower the signal. In outline:
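Cells were dosed, incubated 24 h, then assayed for CD40 by ELISA. Gain or loss of signal was analysed relative to DMSO controls. The culture paired human umbilical vein endothelium with peripheral blood mononuclear cells.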

Read-out in test [13]: E-selectin (Homo sapiens) (UniProt P16581)
The experiment in a line: BSK_LPS_Eselectin: BioMAP Diversity Plus: LPS Assay for Eselectin Biomarker Activity (AID 2283077). The note with it: primary human HUVEC with PBMC; actives raise or lower the signal. In a few lines:
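Primary human vascular co-culture (endothelium plus PBMC) was dosed with chemical, then E-selectin quantified by ELISA at 24 h. Endpoint values derive from bidirectional curve fitting relative to DMSO.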

Read-out in test [14]: Interleukin-1 alpha (IL1a), IL1A (gene 3552)
Nature of the test: BSK_LPS_IL1a: BioMAP Diversity Plus: LPS Assay for Interleukin-1 alpha (IL1a) Biomarker Activity (AID 2283080). As to conditions: primary human HUVEC with PBMC; actives raise or lower the signal. In outline:
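ELISA read-out of IL-1 alpha from a human primary vascular co-culture (endothelium plus PBMC) under LPS, sampled 24 hours post-dosing. Activity was fitted in both directions relative to DMSO controls.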

Read-out in test [15]: Monocyte Chemoattractant Protein-1 (MCP1), CCL2 (gene 6347)
Nature of the test: BSK_LPS_MCP1: BioMAP Diversity Plus: LPS Assay for Monocyte Chemoattractant Protein-1 (MCP1) Biomarker Activity (AID 2283081).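 On AC50: co-culture stimulated with LPS; secreted MCP-1 protein quantified by ELISA in culture supernatant.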 As to conditions: primary human HUVEC with PBMC; actives raise or lower the signal. In outline: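 Human endothelial–PBMC co-cultures were dosed with chemical, then LPS-driven MCP-1 levels were quantified by ELISA at 24 h. Activity in either direction was fitted versus DMSO negative control.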

Test [16] in a line: BSK_LPS_PGE2: BioMAP Diversity Plus: LPS Assay for Prostaglandin E2 (PGE2) Biomarker Activity (AID 2283082).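 On AC50: secreted prostaglandin E2 measured by ELISA in LPS-stimulated co-culture.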 As to conditions: primary human HUVEC with PBMC; actives raise or lower the signal. In a few lines:
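LPS-activated HUVEC/PBMC co-culture; cmpd dosed, 24 h; PGE2 by ELISA; bidirectional fit vs DMSO; SRB (0.1%, TCA-fixed, 560 nm) in parallel plates for overt cytotox.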

Read-out in test [17]: Macrophage colony-stimulating factor (MCSF), CSF1 (gene 1435)
Nature of the test: BSK_LPS_MCSF: BioMAP Diversity Plus: LPS Assay for Macrophage colony-stimulating factor (MCSF) Biomarker Activity (AID 2283083). As to conditions: primary human HUVEC with PBMC; actives raise or lower the signal. In outline: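 ELISA readout of M-CSF after 24 h compound exposure in a human endothelial/PBMC co-culture. Activity, in either direction, is fitted relative to DMSO vehicle.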

Read-out in a further test: CD69, CD69 (gene 969)
Nature of the test: BSK_SAg_CD69: BioMAP Diversity Plus: SAg Assay for CD69 Biomarker Activity (AID 2283089).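 On AC50: cell surface CD69 protein quantified by ELISA with fluorescence detection.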 As to conditions: primary human HUVEC with PBMC; actives raise or lower the signal. In a few lines: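 HUVEC co-cultured with PBMC were dosed with chemical, and CD69 was measured by ELISA with fluorescence read-out 24 h later. Bidirectional curve fitting used DMSO as negative control and activity baseline.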

A short description of test [18]: BSK_SAg_PBMCCytotoxicity: PBMC Cytotoxicity Assessment in the BioMAP Diversity Plus: SAg Assay (AID 2283093).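 Further: PBMC viability measured as Alamar Blue reduction fluorescence at 546/580 nm; fitted both ways against DMSO so a hit may be loss or gain of signal.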 As to conditions: primary human HUVEC with PBMC. In a few lines:
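HUVEC/PBMC co-culture; PBMC exposed to chemical 1 h before SEB and TSST-1 activation (20 ng/mL each), incubated 90 h, then Alamar Blue 6 h, fluorescence 546/580 nm. Bidirectional fit versus DMSO baseline.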

Where “and” joins values, the source holds several entries; their conditions need not be identical. Equal entries are not always repeated. Inconclusive results are not listed. A structure can be active in one record and inactive in another. Calls of active or inactive are those of the source. How the source made its calls, unless noted: active means hit-call score of the fitted dose curve at least 0.9, where 1 is the maximum; inactive means score below 0.9.

Chain of E-selectin (Homo sapiens) (P16581 whole entry, looked up): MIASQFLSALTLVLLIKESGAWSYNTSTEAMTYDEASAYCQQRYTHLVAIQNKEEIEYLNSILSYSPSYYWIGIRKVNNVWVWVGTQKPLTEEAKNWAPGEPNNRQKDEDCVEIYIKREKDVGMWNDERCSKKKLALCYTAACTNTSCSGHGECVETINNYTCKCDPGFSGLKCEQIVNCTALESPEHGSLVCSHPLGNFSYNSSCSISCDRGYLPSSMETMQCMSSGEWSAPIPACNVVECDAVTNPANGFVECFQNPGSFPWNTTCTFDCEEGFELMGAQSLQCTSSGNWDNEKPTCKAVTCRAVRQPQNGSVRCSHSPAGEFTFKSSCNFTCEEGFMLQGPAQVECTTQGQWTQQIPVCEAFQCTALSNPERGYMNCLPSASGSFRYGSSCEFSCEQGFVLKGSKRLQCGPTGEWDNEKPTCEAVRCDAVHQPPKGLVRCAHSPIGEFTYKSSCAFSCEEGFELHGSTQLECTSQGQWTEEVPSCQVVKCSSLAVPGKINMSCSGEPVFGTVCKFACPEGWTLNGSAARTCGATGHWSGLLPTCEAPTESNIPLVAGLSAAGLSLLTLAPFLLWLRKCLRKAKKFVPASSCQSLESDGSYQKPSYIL

In the case of `CC1=CCCC(C)(C)C12CCC(C)O2` (centres undefined), the molecule was called inactive in test [1], in test [2], in [3] and in test [4].

Turning to `CCOC(=O)c1ccccc1`, the molecule was classed as inactive in test [2], in test [3] and in test [4].

With `OC(C(F)(F)F)(C(F)(F)F)C(O)(C(F)(F)F)C(F)(F)F`, the AC50 in test [5] is 13.8 µM (active) and 10.7 µM (active); in [6], 38.6 µM (active) and 42.1 µM (active); in test [7], 22.3 µM (active) and 27.4 µM (active); in [8], 31.6 µM (active) and 31.3 µM (active); in test [9] it was 41.9 µM (active) and 23.6 µM (active); in test [10], 5.95 µM (active). In addition, the AC50 in [11] was 13.2 µM (active) and 12.3 µM (active); in [12], 48.3 µM (active); in the test with CD40, CD40 (gene 958), 29.8 µM (active) and 21.6 µM (active); in test [13], 24.4 µM (active) and 51.9 µM (active); in test [15], 23.9 µM (active) and 23.3 µM (active); in [16] it was 7.65 µM (active) and 6.88 µM (active). Also, the AC50 in [17] is 22 µM (active) and 21.7 µM (active); in the test with CD69, CD69 (gene 969) it was 18.5 µM (active) and 17.7 µM (active). Also, the result in test [10], in [12], in test [14] and in test [18] was inactive.

With `CCC[Si](OC(C)=O)(OC(C)=O)OC(C)=O`, the outcome in test [5], in test [6], in test [7], in test [8], in test [9] and in [10] was inactive. Besides, the outcome in test [11] was “inactive”; in test [12] it was “inactive”; with CD40, CD40 (gene 958) it was “inactive”; in test [13] it was “inactive”; in [14], “inactive”; in test [15], “inactive”. Also, the outcome in [16] is “inactive”; in [17], “inactive”; with CD69, CD69 (gene 969) it was “inactive”; in [18], “inactive”.

On to `O=[N+]([O-])c1cc(S(=O)(=O)Nc2ccccc2)ccc1Nc1ccccc1`, for which the AC50 in [5] was 26 µM (active) and 17.8 µM (active); in [7], 26.6 µM (active) and 25.5 µM (active); in [8] it was 24 µM (active) and 30.5 µM (active); in test [9], 5.82 µM (active) and 5.34 µM (active); in [10], 30.4 µM (active) and 31.3 µM (active); in test [11] it was 32.4 µM (active) and 27 µM (active). The half-maximal activity concentration (AC50) in [12] is 32.8 µM (active) and 32.4 µM (active); in the test with CD40, CD40 (gene 958), 32.6 µM (active) and 20 µM (active); in [13], 20 µM (active) and 26.5 µM (active); in test [15], 29.1 µM (active) and 28.5 µM (active); in test [16], 28.9 µM (active); in test [17], 9.74 µM (active). For the same molecule, the half-maximal activity concentration (AC50) with CD69, CD69 (gene 969) was 22 µM (active) and 18 µM (active). Also, the outcome in test [6], in test [14], in test [16], in [17] and in test [18] was inactive.
